Assay outcomes from PubChem.
3T3 cytotox: Cytotoxic Profiling in NIH 3T3 Cell Line of Diverse Libraries Using Quantitative High-Throughput Screening; NIH 3T3 viability, CellTiter-Glo ATP luminescence, 48-72 h; Potency, µM (top dose mostly 96.7 µM), for inactives: at the highest dose activity change, negative = cytotoxicity, usual class: inhibitors; 94,000 compounds, 4.3% hits; AID 1345082, 2018; also: nearly all actives have a fitted effect of over 55% in size
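First NIH 3T3 cells are plated at 400 cells/well; next compound is pinned in; then plates incubate 48 or 72 hr at 37 °C; finally CellTiter-Glo is added and luminescence read after 10 min.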
Luciferase inh: Firefly luciferase inhibition profiling of diverse chemical library using quantitative high-throughput screening; purified P. pyralis luciferase, luminescence, biochemical; Potency, µM (highest dose often 115 µM), hits mostly inhibitors; 76,000 compounds, 2.5% hits; also: nearly all actives have a fitted effect of over 65% in size
Target sequence (P08659 whole entry, looked up): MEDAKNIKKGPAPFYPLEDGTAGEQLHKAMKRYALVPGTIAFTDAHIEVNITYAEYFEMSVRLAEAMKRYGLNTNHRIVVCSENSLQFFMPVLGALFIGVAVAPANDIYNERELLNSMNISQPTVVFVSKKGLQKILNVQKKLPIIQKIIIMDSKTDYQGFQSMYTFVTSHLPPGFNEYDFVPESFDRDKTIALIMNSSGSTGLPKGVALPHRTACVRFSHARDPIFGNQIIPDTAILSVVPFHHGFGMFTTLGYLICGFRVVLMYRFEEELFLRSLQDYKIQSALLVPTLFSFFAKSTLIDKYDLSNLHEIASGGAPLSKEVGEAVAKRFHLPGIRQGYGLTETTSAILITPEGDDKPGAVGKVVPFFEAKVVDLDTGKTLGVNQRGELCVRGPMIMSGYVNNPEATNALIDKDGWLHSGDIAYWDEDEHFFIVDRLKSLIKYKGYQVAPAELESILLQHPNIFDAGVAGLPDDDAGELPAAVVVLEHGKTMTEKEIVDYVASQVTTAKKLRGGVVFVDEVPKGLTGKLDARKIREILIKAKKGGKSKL
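Luminescence read by CCD imager after adding enzyme (10nM final) to wells holding compound, titrated in qHTS. Substrates 10uM each D-luciferin and ATP; buffer 50mM Tris acetate pH 7.5, 10mM Mg acetate, Tween-20, BSA.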
GPT2 inh: Primary qHTS assay for inhibitors of Glutamate pyruvate transaminase 2 (GPT2). Potency, µM (doses to about 57.7 µM), without a hit: at the top dose activity change, negative = inhibition, hits mostly inhibitors. Alanine aminotransferase 2 (Homo sapiens), Q8TD30. 100,000 compounds, 0.25% hits. Recombinant GPT2, coupled pyruvate oxidase/HRP Amplex Red fluorescence; also: nearly all actives have a fitted effect of over 60% in size
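Recombinant GPT2 (10ng/uL) with 250uM a-KG and 2mM L-alanine, 30 min at room temperature, in HEPES pH 7.5 buffer. Pyruvate detected by pyruvate oxidase/HRP/Amplex Red fluorescence after 30 min in the dark; AOA (50uM) as positive control.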
HEK cytotox: Cytotoxic Profiling in HEK 293 Cell Line of Diverse Libraries Using Quantitative High-Throughput Screening. Potency, µM (doses to about 115 µM), without a hit: at the top dose activity change, negative = cytotoxicity, actives largely listed as inhibitors. 94,000 compounds, 6.6% hits. AID 1345083, 2018. HEK 293 viability, ATP luminescence (CellTiter-Glo), 48-72 h; also: nearly all actives have a fitted effect of over 60% in size
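Read-out: CellTiter-Glo ATP luminescence. Cells: HEK 293, 250 cells/well. Exposure: 48 or 72 hr, 37 degree Celsius.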
NPR1 antag: Natriuretic polypeptide receptor (hNpr1) antagonism - Primary qHTS; Atrial natriuretic peptide receptor 1 (Homo sapiens), P16066; HEK293 hNpr1 GloSensor cGMP, ANP-stimulated luminescence; Potency, µM (top dose mostly 46.3 µM), inactives show at the highest dose activity change, negative = inhibition, most hits filed as inhibitors; 76,000 compounds, 1.6% hits; AID 1347048, 2019; calls by dose curve; also: nearly all actives have a fitted effect of over 60% in size
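HEK293 cells stably expressing human Npr1 and cGMP GloSensor pGS-40F, loaded 2 h with 2% GloSensor reagent, given compound 30 min at room temperature. Luminescence read before and 20 min after 0.1 nM hNppA.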
* marks the source's active call; other numbers are inactive results; i = inactive; ? = inconclusive; nt = no result shown; [ ] = dose if it differs, or a comment. Shown are actives, neighbours in structure and some others; about 10% of the full set was active somewhere. Unless noted, calls follow the shape of the dose curve; as a rule, active = well fitted curve in the direction sought with a large enough effect; inconclusive = small, poorly fitted or top-dose-only effect, or another doubt; inactive = no such curve, though single readings can be large; an effect the other way counts as inactive or inconclusive. % is scaled to controls: 0 for no effect and ±100 for the full control effect; potency is read from the fitted curve at half-maximal effect.

SMILES | 3T3 cytotox | Luciferase inh | GPT2 inh | HEK cytotox | NPR1 antag
COc1ccc(-c2noc([C@@H]3C[C@H](NS(=O)(=O)c4cccs4)CN3C)n2)cc1 | ? | ? | 4%[88.5 µM] | ? | ?
CN(C)C(=O)c1cc(-c2ccc(Cl)cc2)cn1C | -25% | ? | -5% | ? | 0%
Cc1n[nH]c(C)c1CNC(=O)c1ccc(N2CC3CC(C2)[C@H]2CCCC(=O)N2C3)nc1 (stereo not given in full) | i | i | i | 3% | 2%
NC(=O)Nc1sc(-c2ccc(F)cc2)cc1C(N)=O | nt | nt | 1% | nt | nt
Cc1cc(Cl)ccc1NC(=O)CCn1ccn2nc3c(c2c1=O)CCCC3 | ? | i | i | ? | 0%
Cc1ccc(-n2nc3n(c2=O)CCN([S+](=O)([O-])c2cccs2)C3)cc1 | -25% | i | i | ? | -1%
O=C(Cc1ccc(N(Cc2ccc(F)cc2)C(=O)c2ccco2)cc1)NCc1ccc(F)cc1 | 40µM* | i | -32% | 25µM* | -28%
Cc1noc(C)c1CN1CCNc2cc(Nc3cccnc3)ncc2C1 | -34%[138 µM] | i | 3%[88.5 µM] | ? | -1%[70.6 µM]
COc1ccc(-c2nnc([C@H]3CCN(S(C)(=O)=O)C3)o2)cc1 | -18%[138 µM] | i | 1%[88.5 µM] | i | 0%[70.6 µM]
COc1ccc(OCc2nnc(C(=O)N3CCC[C@@H]3c3nc4ccccc4[nH]3)n2-c2ccccc2)cc1 | 11µM* | i | -5% | -11% | 4%
Cc1ccc(C(=O)N2CCCC(n3cc(-c4nc(-c5ccccc5)no4)nn3)C2)s1 (stereo not given) | ? | ? | i | ? | 10µM*
O=C(NCc1ccccc1F)c1cc(Br)cn2ccnc12 | -16% | i | 0% | ? | -1%
Cc1ccc(C2NC(=O)N(CC(=O)Nc3ccc(Br)c(C)c3)C3=C2C(=O)OC3)cc1 (stereo not given) | 35µM* | i | 2% | ? | ?
COc1ccccc1-c1cc(C(=O)Nc2cccc(C(F)(F)F)c2)c2cnn(C)c2n1 | ? | nt | nt | 14µM* | nt
COc1cccc(-c2cn3cc(C(=O)NCCCc4ccccc4)nc3s2)c1 | 35µM* | nt | -49% | ? | nt
O=C1c2c(nc(COc3ccc4c(c3)OCO4)n2Cc2ccccc2)NCCN1Cc1cccc(Cl)c1 | 22µM* | i | -1% | 32µM* | ?
Cc1cc(C(=O)NCCc2noc(-c3cccnc3)n2)nn1C | -5% | i | i | -1% | -4%
Cc1noc(C)c1-c1cc2cc(CO)oc2c(NC2CCOCC2)n1 | 25µM* | i | -26%[88.5 µM] | ? | -19%[70.6 µM]
COc1cccc(Nc2ccnc(-c3nnc(C)n3C3CCCCC3)c2)c1 | 89µM* | i | -6%[88.5 µM] | 71µM* | -25%[70.6 µM]
CN1CCOc2c(C(=O)NCCc3cnc[nH]3)cc(-c3ccccc3)cc21 | 79µM* | i | -2%[88.5 µM] | ? | 0%[70.6 µM]
CS(=O)(=O)c1ccc(OC[C@H]2C[C@@H](NC(=O)c3cnccn3)[C@H](O)[C@@H]2O)cc1 | 3% | i | i | ? | 3%
COc1cccc(C(=O)N2CCC(N3C(=O)c4c(c(C)nn4-c4ccccc4)C3C(C)C)CC2)c1 (stereo not given) | 35µM* | nt | nt | 45µM* | nt
O=C(c1ccncn1)N1CCC(Oc2cnc3c(ccn3-c3cncnc3)c2)CC1 | -19%[138 µM] | i | -13%[88.5 µM] | ? | 4%[70.6 µM]
O=C(c1ccc(F)cc1)N1CCc2nc(-c3ccccc3)nc(-c3ccc(Cl)cc3)c2C1 | ? | i | -2% | ? | 1%
O=C(c1ccncc1)N1CCC(Oc2ccccc2-c2nc(-c3ccccc3)no2)C1 (stereo not given) | ? | ? | i | 40µM* | 1%
SMILES | 3T3 cytotox | Luciferase inh | GPT2 inh | HEK cytotox | NPR1 antag
COCCNC(=O)[C@H]1C[C@H](Oc2ccccc2)CN1Cc1ccc(OC(F)(F)F)cc1 | ? | i | i | ? | 3%
C(Cc1noc(C2CNC2)n1)OCC1CC1 | 16µM* | i | -6% | 11µM* | -30%
CC1(C(=O)N2CCN(c3ccccn3)CC2)CCc2cnc(NCc3ccccc3)nc21 (stereo not given) | ? | i | 2%[88.5 µM] | 100µM* | -8%[70.6 µM]
CN(Cc1ccc(F)cc1)C(=O)Nc1ccc(Cl)cc1 | ? | ? | -3%[88.5 µM] | 89µM* | -28%[70.6 µM]
COc1ccc(NC(=O)Nc2cccc(-c3ccc(N4CCC(C)CC4)nn3)c2)cc1OC | ? | 0.1µM* | i | ? | 3.2µM*
COc1ccccc1NC(=O)[C@@H]1COCC(=O)N1Cc1ccc(OC)c(OC)c1 | -2% | i | -6% | 0% | -9%
COc1ccc(OC)c(NC(=O)c2ccc3c(c2)N(S(=O)(=O)c2ccccc2)CC3)c1 | ? | ? | ? | ? | -7%
O=C(CCCc1ccccc1)N1CCCC(Cc2nc(C3CCOCC3)no2)C1 (stereo not given) | ? | i | 0% | ? | 0%
O=C(c1cnccn1)N1CCC(Oc2ccccc2-c2nc(-c3ccccc3)no2)C1 (stereo not given) | ? | ? | 4% | ? | 2%
CCN1c2cc(C(=O)Nc3ccccc3C(=O)OC)ccc2C(=O)N2CCCCCC21 (stereo not given) | 20µM* | i | 1% | ? | -2%
CC(C)(C)c1coc([C@@H]2COCCN2Cc2ccccc2F)n1 | -1%[138 µM] | i | 4%[88.5 µM] | -5%[172 µM] | 0%[70.6 µM]
CCNC(=O)Nc1ccc(C(C(=O)O)N2CCOCC2)cc1OC (stereo not given) | -4% | i | i | i | 2%
CCOc1nccn2c(-c3ccc(CN4CCNC(=O)C4)cc3)cnc12 | ? | i | 3%[88.5 µM] | -2%[172 µM] | 5%[70.6 µM]
CC(C)CCNC(=O)CCC1CCCN(S(=O)(=O)c2cccc(F)c2)C1 (stereo not given) | ? | nt | 1% | 45µM* | nt
O=C(c1cn(CCc2ccccc2)nn1)N1CCC(OCc2ccccn2)CC1 | -24% | i | i | -12% | -2%
CCC(CC)C(=O)NC[C@@H]1C=C(C)[C@H](Cc2nc3ccc(F)cc3[nH]2)C[C@H]1C(C)C | 100µM* | i | 2%[88.5 µM] | ? | -28%[70.6 µM]
COc1ccccc1NC(=O)COc1cccc(-c2nnc3n2CCCC3)c1 | -24% | i | i | -12% | 2%
COCCCNC(=O)N1CCCC(c2nc(-c3cccnc3)no2)CCNC(=O)CC1 (stereo not given) | -13% | i | ? | -14% | 0%
CCOc1ccc(CC(=O)NCCn2ccn3nc(-c4ccc(C)cc4C)cc3c2=O)cc1 | ? | 25µM* | -8% | ? | ?
